Eleven compounds from ChEMBL document CHEMBL3988442, “University of Dundee, Small-Polar-MMV Screening Library” (2021) can be followed below.

For some of these results: Results with a measured potency or affinity are listed apart.

What all share (parameters): scale not given: direction of the effect not stated beside the values
Assay [1] addresses Protein translocase subunit SecA (Escherichia coli (strain K12)) (UniProt P10408). As to the kind of experiment: Assay to Identify E. coli SecA ATPase Inhibitors. The assay is classed as functional. Particulars: 30 µM.
In assay [2] the target is T1, Ubiquitin-activating enzyme e1, putative (Leishmania donovani (strain BPK282A1)) (UniProt E9BSI1).
T1 sequence (whole entry): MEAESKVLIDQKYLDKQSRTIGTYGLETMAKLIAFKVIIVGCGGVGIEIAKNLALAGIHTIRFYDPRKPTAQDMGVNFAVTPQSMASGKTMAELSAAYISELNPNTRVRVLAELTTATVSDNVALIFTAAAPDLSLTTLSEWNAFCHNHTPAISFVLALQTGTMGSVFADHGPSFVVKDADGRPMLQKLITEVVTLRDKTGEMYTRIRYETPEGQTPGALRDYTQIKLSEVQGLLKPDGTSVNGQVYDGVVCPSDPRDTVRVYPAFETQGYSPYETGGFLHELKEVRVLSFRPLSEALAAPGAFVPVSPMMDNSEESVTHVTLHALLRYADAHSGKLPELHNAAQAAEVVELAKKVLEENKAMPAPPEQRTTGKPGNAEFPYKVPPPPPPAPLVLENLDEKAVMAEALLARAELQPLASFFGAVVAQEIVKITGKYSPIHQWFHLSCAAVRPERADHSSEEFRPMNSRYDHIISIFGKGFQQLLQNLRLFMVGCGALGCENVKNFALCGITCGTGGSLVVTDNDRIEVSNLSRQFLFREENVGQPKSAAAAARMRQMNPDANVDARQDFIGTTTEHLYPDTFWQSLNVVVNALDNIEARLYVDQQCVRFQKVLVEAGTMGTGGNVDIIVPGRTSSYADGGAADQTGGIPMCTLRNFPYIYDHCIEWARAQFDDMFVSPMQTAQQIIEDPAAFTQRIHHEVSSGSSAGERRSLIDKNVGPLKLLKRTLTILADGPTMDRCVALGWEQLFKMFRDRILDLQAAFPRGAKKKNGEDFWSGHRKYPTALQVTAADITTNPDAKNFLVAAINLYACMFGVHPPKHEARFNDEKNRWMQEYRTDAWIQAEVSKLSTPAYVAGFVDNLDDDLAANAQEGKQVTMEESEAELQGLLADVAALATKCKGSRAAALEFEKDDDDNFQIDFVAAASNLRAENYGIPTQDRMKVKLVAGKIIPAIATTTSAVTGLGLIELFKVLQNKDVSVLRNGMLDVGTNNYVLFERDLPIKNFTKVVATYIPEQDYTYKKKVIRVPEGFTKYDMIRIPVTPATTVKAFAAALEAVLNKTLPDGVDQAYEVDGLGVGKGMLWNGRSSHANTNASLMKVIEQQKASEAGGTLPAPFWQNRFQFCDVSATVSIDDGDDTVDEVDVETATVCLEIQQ
In words: Leishmania donovani Ubiquitin Activating Enzyme (LdE1). Conditions: 30 µM. The assay is classed as functional.

The target of assay [3] is AMP-activated protein kinase, AMPK (Homo sapiens) (UniProt P54646+O43741+P54619+Q9UGJ0+Q9Y478+Q13131+Q9UGI9). In words: AMP-dependent Kinase enzyme assay. An in vitro enzyme assay that detects ADP turnover that is directly proportional to AMPK activity. This uses naive AMPK that is activated during the assay with MK-8722. The assay is classed as functional. Particulars: 30 µM.

The target of assay [4] is Sialic acid-binding Ig-like lectin 9 (Homo sapiens) (UniProt Q9Y336). In words: Hs-Siglec9 ALPHAscreen SOP 20170721. Conditions: 10 µM.
Sequence of Sialic acid-binding Ig-like lectin 9 (Homo sapiens) (Q9Y336 whole entry): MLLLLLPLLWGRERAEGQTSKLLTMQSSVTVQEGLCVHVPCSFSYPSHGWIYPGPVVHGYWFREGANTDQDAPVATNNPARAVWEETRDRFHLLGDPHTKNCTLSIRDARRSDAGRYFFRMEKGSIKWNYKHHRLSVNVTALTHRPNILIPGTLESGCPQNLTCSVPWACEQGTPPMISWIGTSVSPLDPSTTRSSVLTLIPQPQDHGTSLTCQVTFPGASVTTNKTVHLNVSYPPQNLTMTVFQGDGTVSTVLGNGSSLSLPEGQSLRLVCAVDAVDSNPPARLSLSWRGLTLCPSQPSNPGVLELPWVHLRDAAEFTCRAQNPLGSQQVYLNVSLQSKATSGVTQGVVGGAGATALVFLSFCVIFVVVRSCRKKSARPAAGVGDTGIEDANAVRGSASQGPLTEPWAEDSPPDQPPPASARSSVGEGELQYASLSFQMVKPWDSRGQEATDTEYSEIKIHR
The test system of another assay is Trypanosoma cruzi. As to the kind of experiment: Trypanosoma cruzi phosphomannomutase and mannose-1-phosphate guanylyltransferase assay. The assay is classed as functional. Conditions: 10 µM.
Assay [5] concerns the target T2, Arginase-2, mitochondrial (Homo sapiens) (UniProt P78540).
T2 sequence (whole entry): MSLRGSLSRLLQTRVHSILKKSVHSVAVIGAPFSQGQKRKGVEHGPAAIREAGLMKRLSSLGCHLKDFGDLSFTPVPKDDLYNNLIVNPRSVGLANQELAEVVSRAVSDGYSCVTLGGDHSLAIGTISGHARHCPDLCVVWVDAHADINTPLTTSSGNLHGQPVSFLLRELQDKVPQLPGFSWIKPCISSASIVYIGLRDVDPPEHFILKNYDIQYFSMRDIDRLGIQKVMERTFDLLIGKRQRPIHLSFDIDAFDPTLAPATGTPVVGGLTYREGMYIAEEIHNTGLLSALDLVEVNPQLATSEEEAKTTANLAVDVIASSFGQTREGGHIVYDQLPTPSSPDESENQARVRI
As to the kind of experiment: in vitro enzyme assay to detect the production of urea directly proportional to the activity of Arginase II. Also: in the data most compounds retested in dose-response had high values. The assay is classed as functional. Particulars: 33.3 µM.

Assay [6] addresses T3, Proteasome subunit beta (Trypanosoma cruzi) (UniProt O96673).
T3 sequence (whole entry): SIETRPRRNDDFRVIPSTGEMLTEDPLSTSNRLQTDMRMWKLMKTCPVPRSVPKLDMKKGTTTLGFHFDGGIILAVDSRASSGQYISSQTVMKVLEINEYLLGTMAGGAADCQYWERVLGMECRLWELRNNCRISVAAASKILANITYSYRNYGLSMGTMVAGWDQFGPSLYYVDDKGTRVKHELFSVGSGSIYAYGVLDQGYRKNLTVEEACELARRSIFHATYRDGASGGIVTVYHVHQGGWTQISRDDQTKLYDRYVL
As to the kind of experiment: Trypanosoma cruzi proteasome chymotrypsin-like activity (TcProtChymo) assay. Also: in the data most compounds retested in dose-response had high values. The assay is classed as functional. Conditions: 9.37 µM.

The species entered for a further assay is Homo sapiens. As to the kind of experiment: To identify inhibition of the IFN signalling (Jak-Stat) pathway via expression of an eGFP reporter gene under the control of an IFN-stimulated response element (ISRE) containing MxA promoter. The assay is classed as functional. Conditions: 30 µM.
Assay [7] deals with T4, Tyrosyl-tRNA synthetase, putative (Trypanosoma cruzi (strain CL Brener)) (UniProt Q4DSP6).
T4 sequence (whole entry): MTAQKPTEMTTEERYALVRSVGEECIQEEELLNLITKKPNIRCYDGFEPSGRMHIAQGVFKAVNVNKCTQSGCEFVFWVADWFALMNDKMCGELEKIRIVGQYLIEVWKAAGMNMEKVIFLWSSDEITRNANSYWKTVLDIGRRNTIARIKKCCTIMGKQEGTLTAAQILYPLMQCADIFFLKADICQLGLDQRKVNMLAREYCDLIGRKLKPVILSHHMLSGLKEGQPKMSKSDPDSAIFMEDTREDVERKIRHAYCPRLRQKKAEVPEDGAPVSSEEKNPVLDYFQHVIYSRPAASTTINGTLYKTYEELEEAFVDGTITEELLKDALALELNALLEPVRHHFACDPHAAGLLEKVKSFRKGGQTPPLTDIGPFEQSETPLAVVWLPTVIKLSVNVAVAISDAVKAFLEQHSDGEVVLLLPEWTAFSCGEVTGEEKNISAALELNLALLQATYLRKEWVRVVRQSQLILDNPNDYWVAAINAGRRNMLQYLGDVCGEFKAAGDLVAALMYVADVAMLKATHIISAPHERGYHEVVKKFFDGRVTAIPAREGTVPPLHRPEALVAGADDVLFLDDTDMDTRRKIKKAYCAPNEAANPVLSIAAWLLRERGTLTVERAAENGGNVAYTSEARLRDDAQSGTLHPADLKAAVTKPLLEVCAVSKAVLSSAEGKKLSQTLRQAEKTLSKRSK
As to the kind of experiment: Trypanosoma cruzi tyrosyl tRNA synthetase (TcYRS) _High Tyrosine SOP. Also: in the data most compounds retested in dose-response had high values. In kind it is functional. Particulars: 30 µM.

Assay [8] has as its target T4, Tyrosyl-tRNA synthetase, putative (Trypanosoma cruzi (strain CL Brener)). In words: Trypanosoma cruzi tyrosyl tRNA synthetase (TcYRS) SOP. The assay is classed as functional. Conditions: 30 µM.
Assay [9] addresses Chromo domain-containing protein 1 (Saccharomyces cerevisiae (strain ATCC 204508 / S288c) (Baker's yeast)) (UniProt P32657). In words: ScCHD-1 Enzyme Inhibition Assay. Also: in the data most compounds retested in dose-response had high values. In kind it is functional. Particulars: 30 µM.

Sequence of Protein translocase subunit SecA (Escherichia coli (strain K12)) (P10408 whole entry): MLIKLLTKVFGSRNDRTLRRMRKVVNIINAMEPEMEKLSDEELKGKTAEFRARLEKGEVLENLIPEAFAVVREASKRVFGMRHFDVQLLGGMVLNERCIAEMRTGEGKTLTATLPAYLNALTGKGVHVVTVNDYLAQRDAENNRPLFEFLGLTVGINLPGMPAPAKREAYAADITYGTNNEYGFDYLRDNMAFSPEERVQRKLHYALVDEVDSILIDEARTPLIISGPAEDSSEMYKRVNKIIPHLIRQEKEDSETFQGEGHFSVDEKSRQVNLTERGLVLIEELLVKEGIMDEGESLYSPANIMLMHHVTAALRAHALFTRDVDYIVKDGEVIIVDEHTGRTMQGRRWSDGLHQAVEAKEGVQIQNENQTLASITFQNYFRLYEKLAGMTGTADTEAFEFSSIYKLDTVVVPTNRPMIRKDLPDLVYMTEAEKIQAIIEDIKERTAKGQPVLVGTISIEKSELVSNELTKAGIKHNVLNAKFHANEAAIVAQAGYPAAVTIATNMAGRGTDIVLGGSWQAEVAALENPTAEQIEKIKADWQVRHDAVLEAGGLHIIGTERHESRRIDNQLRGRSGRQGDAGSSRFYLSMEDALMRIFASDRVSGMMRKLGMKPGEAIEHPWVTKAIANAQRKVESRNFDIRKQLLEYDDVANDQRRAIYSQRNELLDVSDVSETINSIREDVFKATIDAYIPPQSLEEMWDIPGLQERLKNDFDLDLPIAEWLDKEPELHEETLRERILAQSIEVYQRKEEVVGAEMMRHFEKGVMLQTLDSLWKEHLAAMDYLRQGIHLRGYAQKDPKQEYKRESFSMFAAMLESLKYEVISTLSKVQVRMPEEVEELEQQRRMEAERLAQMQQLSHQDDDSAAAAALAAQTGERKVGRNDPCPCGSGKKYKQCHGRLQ
Sequence of Chromo domain-containing protein 1 (Saccharomyces cerevisiae (strain ATCC 204508 / S288c) (Baker's yeast)) (P32657 whole entry, the tested form may be a part): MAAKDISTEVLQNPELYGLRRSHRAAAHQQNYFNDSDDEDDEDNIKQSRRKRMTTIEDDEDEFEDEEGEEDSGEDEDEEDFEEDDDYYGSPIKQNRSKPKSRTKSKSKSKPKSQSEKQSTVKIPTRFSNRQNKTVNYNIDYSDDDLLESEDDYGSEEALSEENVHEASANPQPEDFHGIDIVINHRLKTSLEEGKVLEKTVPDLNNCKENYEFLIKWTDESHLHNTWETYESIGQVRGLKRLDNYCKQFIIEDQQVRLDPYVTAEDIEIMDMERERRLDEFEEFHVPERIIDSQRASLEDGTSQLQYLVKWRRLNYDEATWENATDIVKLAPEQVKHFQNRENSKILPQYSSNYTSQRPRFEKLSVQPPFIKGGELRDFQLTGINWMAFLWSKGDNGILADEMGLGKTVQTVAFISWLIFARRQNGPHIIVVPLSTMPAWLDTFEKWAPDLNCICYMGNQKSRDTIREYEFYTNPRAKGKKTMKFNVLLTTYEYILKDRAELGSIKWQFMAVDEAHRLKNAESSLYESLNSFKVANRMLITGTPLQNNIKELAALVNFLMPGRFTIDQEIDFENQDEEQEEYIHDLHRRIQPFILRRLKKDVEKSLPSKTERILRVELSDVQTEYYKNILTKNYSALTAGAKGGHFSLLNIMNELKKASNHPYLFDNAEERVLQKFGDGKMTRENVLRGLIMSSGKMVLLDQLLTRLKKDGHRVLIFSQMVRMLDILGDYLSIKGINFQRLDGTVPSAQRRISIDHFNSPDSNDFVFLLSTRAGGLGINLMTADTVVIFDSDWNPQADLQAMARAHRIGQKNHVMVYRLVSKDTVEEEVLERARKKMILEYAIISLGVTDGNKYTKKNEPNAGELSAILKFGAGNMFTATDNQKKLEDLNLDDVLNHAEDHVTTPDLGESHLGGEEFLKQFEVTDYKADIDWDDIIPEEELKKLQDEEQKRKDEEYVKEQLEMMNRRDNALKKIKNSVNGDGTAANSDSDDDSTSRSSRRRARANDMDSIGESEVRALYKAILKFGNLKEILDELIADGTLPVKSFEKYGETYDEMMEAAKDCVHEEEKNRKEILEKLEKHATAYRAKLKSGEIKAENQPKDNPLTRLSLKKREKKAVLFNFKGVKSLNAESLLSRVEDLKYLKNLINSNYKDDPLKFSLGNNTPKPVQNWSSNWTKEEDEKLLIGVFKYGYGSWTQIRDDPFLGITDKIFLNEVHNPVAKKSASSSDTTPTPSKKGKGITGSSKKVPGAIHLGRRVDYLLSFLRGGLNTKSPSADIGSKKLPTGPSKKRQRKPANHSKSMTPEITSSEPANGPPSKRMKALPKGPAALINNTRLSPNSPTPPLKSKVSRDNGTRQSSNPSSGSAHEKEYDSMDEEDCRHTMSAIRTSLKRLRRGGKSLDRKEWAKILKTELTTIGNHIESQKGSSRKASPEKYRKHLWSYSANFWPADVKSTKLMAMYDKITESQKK

Consider `O=C1NC2(CCN(C(=O)c3ccccc3)CC2)CC1c1cccnc1` (stereo unspecified), for which the Percent Effect in assay [1] was -4.51%; in assay [2], -2.74%; in assay [3] it was -3.55%; in assay [4] it was 5.92%; with Trypanosoma cruzi it was 9.32%; in assay [5], -6.39%. Also, the Percent Effect in assay [6] is 2.65%; in the assay filed under Homo sapiens, -28.6%; in [7], 6.25%; in [8], 13.6%; in [9], -2.24%.
Turning to `Cc1csc2c(=O)n3c(nc12)CCN(C(=O)c1cccnc1)CC3`, the Percent Effect is -2.51% in assay [1]; 9.46% in assay [2]; 13.3% in assay [3]; -1.07% in assay [4]; 4.94% with Trypanosoma cruzi; -1.16% in [5]. In addition, the Percent Effect was 8.27% in [6]; 4.21% in the assay filed under Homo sapiens; 4.3% in [7]; 6.49% in [8]; -13% in assay [9].
As to `CCN1CC2(CC1=O)CN(Cc1cccs1)CCN(C(=O)C(C)C)C2` (stereo unspecified), the Percent Effect was -5.19% in assay [1]; -5.41% in [2]; 2.9% in [3]; -2.56% in assay [4]; -2.73% with Trypanosoma cruzi; -3.33% in assay [5]. For the same compound, the Percent Effect in assay [6] was 7.35%; in the assay filed under Homo sapiens, -3.43%; in [7] it was 4.95%; in assay [8], 11%; in assay [9], 4.59%.
Regarding `CC(C)C(=O)NCC(=O)N(C)C1CCCN(CCc2ccccc2)C1` (stereo unspecified), the Percent Effect in [1] is -2.17%; in assay [2], 10.8%; in assay [3] it was 0.942%; in assay [4], 15.5%; in the assay with Trypanosoma cruzi, 4.25%; in assay [5], -0.952%. Also, the Percent Effect in assay [6] is 11.9%; in the assay filed under Homo sapiens, -0.751%; in assay [7], 3.7%; in assay [8] it was 4.88%; in [9] it was -5.28%.
`CS(=O)(=O)N1CC[C@H]2C[C@@H](C(=O)N3CCOCC3)O[C@@H]2C1`: the Percent Effect in assay [1] is -3.64%; in assay [2], -8%; in [3], 8.84%; in [4], 4.61%; in the assay on Trypanosoma cruzi, -1.54%; in assay [5] it was -53.2%. Besides, the Percent Effect in [6] is 2.73%; in the assay filed under Homo sapiens, -12.5%; in assay [7], -2.08%; in assay [8], -7.5%; in assay [9] it was 1.18%.
Consider `CCc1nnsc1C(=O)N1CCCN(Cc2cnn(C)c2)CC1`, for which the Percent Effect in assay [1] is -0.656%; in assay [2], -2.6%; in assay [3], -0.0421%; in assay [4], -5.43%; in the assay with Trypanosoma cruzi it was 7.74%; in [5], -0.21%. The Percent Effect in [6] was -1.05%; in the assay filed under Homo sapiens it was -10.1%; in assay [7] it was 0.952%; in [8] it was 2.35%; in assay [9] it was -0.342%.
With `NC(=O)N1CCC2(CC1)CN(c1ccsc1)C(=O)CO2`, the Percent Effect in assay [1] is -5.13%; in assay [2] it was 10.7%; in assay [3] it was 4.87%; in assay [4], 0.623%; in the assay on Trypanosoma cruzi, -7.68%; in assay [5], -3.96%. Also, the Percent Effect in [6] was -2.38%; in the assay filed under Homo sapiens, 11%; in assay [7], -3.19%; in assay [8], -1.28%; in assay [9] it was -2.23%.
Take `O=C1CCSCC(C(=O)N2CCN(C3CCCCC3)CC2)N1` (stereo unspecified): the Percent Effect in assay [1] was -2.82%; in [2], 0%; in assay [3] it was -2.68%; in assay [4], -4.3%; in the assay with Trypanosoma cruzi, 0.979%; in assay [5], 3.64%. Further, the Percent Effect in assay [6] is 2.48%; in the assay filed under Homo sapiens, -1.47%; in assay [7], 5.38%; in assay [8], 12.5%; in assay [9], -0.805%.
`Cn1cnnc1C1CCCN(C(=O)c2ccccc2Cl)C1` (stereo unspecified): the Percent Effect in [1] is -3.26%; in assay [2], 18.2%; in assay [3], -0.796%; in assay [4] it was -3.37%; in the assay on Trypanosoma cruzi, 1.67%; in [5] it was 0.632%. For the same compound, the Percent Effect in [6] was 5.74%; in the assay filed under Homo sapiens, 6.09%; in [7] it was 11.4%; in assay [8], 25.9%; in [9], -17.8%.
`Cc1ccsc1CN(C)C(=O)Cn1nc(-c2ccc(F)cc2)oc1=O`: the Percent Effect in assay [1] is -0.652%; in assay [2], 13.2%; in [3], 1.09%; in [4], -2.29%; in the assay with Trypanosoma cruzi, 3.8%; in assay [5], -3.55%. In addition, the Percent Effect was 22.5% in [6]; 10.2% in the assay filed under Homo sapiens; -8.51% in [7]; 0% in assay [8]; -6.06% in assay [9].
With `COc1nc(C)cc(C)c1CNC(=O)N(C)Cc1cnn(C)c1`, the Percent Effect in assay [1] was -2.85%; in [2] it was 10.8%; in assay [3] it was -7.89%; in assay [4] it was 7.05%; in the assay on Trypanosoma cruzi, 2.32%; in assay [5] it was -2.4%. Further, the Percent Effect in assay [6] is 6.28%; in the assay listed under Homo sapiens it was 4.87%; in assay [7], 3.96%; in assay [8], 15.8%; in [9] it was -6.86%.
